Growth data for eight molecules are collected here from PubChem BioAssay (NCI).

Test systems include SR leukemia; RPMI-8226 leukemia; OVCAR-8 ovarian; OVCAR-5 ovarian; OVCAR-4 ovarian; SK-OV-3 ovarian; IGROV1 ovarian; OVCAR-3 ovarian; HS 578T breast; NCI/ADR-RES ovarian; T-47D breast; BT-549 breast; MDA-MB-435 melanoma; SW-620 colon; MCF7 breast; HCT-116 colon; HCC-2998 colon; KM12 colon; MOLT-4 leukemia.
Holding throughout (assay): NCI-60 one-dose screen, 48 h (100 = growth as untreated, 0 = no growth, -100 = all killed)
Common to all, as to settings: 10 µM unless noted

The panel holds about 83,000 compounds, 20% with a hit somewhere; the sample as a whole holds those more often.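 Cells were grown in 96-well plates and exposed to the test compound at a single concentration for 48 hours; results are reported as percent growth, with values below 10 considered active.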 Values without a mark were called inactive. Activity calls are given as the source filed them.

Regarding `CC1=C(CCCOC(=O)[C@H](N)CC(C)C)C2=C(C)C3(CC3)[C@@](C)(O)C(=O)C2=C1`, the growth with SR leukemia was 95.1%; with RPMI-8226 leukemia, 90%; in the assay with OVCAR-8 ovarian it was 3.99% (active); with OVCAR-5 ovarian it was 22.8%; with OVCAR-4 ovarian, 4.85% (active); with SK-OV-3 ovarian, -18.1% (active). Besides, the growth in the assay with IGROV1 ovarian was 2.81% (active); in the assay on OVCAR-3 ovarian, -14% (active); in the assay on HS 578T breast, 79%; in the assay with NCI/ADR-RES ovarian, 3.96% (active); in the assay on T-47D breast, 5.21% (active); in the assay on BT-549 breast, -9.68% (active). Also, the growth is 69.8% in the assay with MDA-MB-435 melanoma; 87.1% with SW-620 colon; 37.8% in the assay with MCF7 breast; 9.3% (active) in the assay with HCT-116 colon; 0.215% (active) with HCC-2998 colon; 79.8% in the assay with KM12 colon.

On to `CC(=O)OCc1cc[c]([Hg][Cl])o1`, for which the growth was -20.3% (active) with SR leukemia; 26.4% in the assay with RPMI-8226 leukemia; 36.8% in the assay with OVCAR-8 ovarian; 43.9% in the assay with OVCAR-5 ovarian; 62.9% with OVCAR-4 ovarian; 71% in the assay with SK-OV-3 ovarian. Besides, the growth was 11.3% in the assay with IGROV1 ovarian; 0.253% (active) with OVCAR-3 ovarian; 57.5% with HS 578T breast; 77.1% in the assay with NCI/ADR-RES ovarian; 17.8% in the assay on T-47D breast; 14.3% in the assay on BT-549 breast. In addition, the growth with MDA-MB-435 melanoma was 29.4%; in the assay with SW-620 colon it was 25.4%; with MCF7 breast, 20.2%; in the assay on HCT-116 colon, 35.7%; in the assay on HCC-2998 colon it was 76.4%; in the assay with KM12 colon, 91.8%.

For the molecule `CC(=O)O[C@H]1CC[C@@]2(C)C(=CC[C@H]3[C@@H]4C[C@@H](N5CC5)[C@H](C(C)=O)[C@@]4(C)CC[C@@H]32)C1`, the growth with SR leukemia is 58.6%; in the assay on RPMI-8226 leukemia, 79.3%; in the assay with OVCAR-8 ovarian, 88.5%; in the assay with OVCAR-5 ovarian it was 99.5%; with OVCAR-4 ovarian, 80.3%; in the assay on SK-OV-3 ovarian, 99.9%. In addition, the growth in the assay on IGROV1 ovarian is 86.2%; in the assay on OVCAR-3 ovarian, 109%; in the assay with HS 578T breast, 98%; with NCI/ADR-RES ovarian, 92.9%; in the assay on T-47D breast, 88.3%; with BT-549 breast it was 100%. Besides, the growth in the assay with MDA-MB-435 melanoma was 99.9%; in the assay on SW-620 colon it was 89.6%; with MCF7 breast, 72.8%; in the assay with HCT-116 colon, 85.9%; with HCC-2998 colon, 106%; in the assay with KM12 colon, 106%.

As for `CCOC(=O)N1CC1`, the growth in the assay with SR leukemia is -20.9% (active); in the assay on RPMI-8226 leukemia, 91.2%; with OVCAR-8 ovarian, 101%; in the assay on OVCAR-5 ovarian it was 97.1%; in the assay on OVCAR-4 ovarian, 93.1%; with SK-OV-3 ovarian it was 111%. The growth in the assay on IGROV1 ovarian was 93.5%; with OVCAR-3 ovarian it was 111%; with HS 578T breast it was 112%; with NCI/ADR-RES ovarian, 98%; in the assay on T-47D breast it was 114%; in the assay with BT-549 breast it was 109%. In addition, the growth in the assay with MDA-MB-435 melanoma was 97.1%; in the assay with SW-620 colon, 103%; with MCF7 breast, 102%; in the assay on HCT-116 colon it was 98.4%; in the assay with HCC-2998 colon it was 150%.

For the molecule `O=C(CC1(O)C(=O)N(Cc2ccccc2)c2ccc(Cl)cc21)c1ccc(C(=O)NCC2CCC3(CC2)OOC2(CCCCC2)OO3)cc1` (stereo unspecified), the growth with MOLT-4 leukemia was -50.5% (active); in the assay with OVCAR-8 ovarian, -27.5% (active); in the assay on OVCAR-5 ovarian, 5.96% (active); with OVCAR-4 ovarian, -40.2% (active); in the assay with SK-OV-3 ovarian, 68%; with IGROV1 ovarian, -35.2% (active). Further, the growth in the assay on OVCAR-3 ovarian is -83.8% (active); with HS 578T breast it was -4.46% (active); in the assay with NCI/ADR-RES ovarian it was -42.7% (active); with T-47D breast it was -56% (active); with BT-549 breast it was 11.8%; in the assay on MDA-MB-435 melanoma, -67.8% (active). For the same molecule, the growth was -56.5% (active) in the assay on SW-620 colon; 17.4% in the assay on MCF7 breast; 3.72% (active) in the assay with HCT-116 colon; 67.6% in the assay on HCC-2998 colon; -67.3% (active) in the assay with KM12 colon.

Regarding `COc1ccc(/C=C\c2cc(OC)c(OC)c(OC)c2)cc1NS(=O)(=O)c1ccc(Cl)cc1`, the growth with SR leukemia is 51.4%; in the assay on RPMI-8226 leukemia, 64.3%; with OVCAR-8 ovarian, 78.5%; in the assay on OVCAR-5 ovarian, 83.4%; in the assay with OVCAR-4 ovarian it was 55%; with SK-OV-3 ovarian it was 81.9%. Also, the growth is 61.9% with IGROV1 ovarian; 76.6% with OVCAR-3 ovarian; 67.8% in the assay with HS 578T breast; 35.2% with NCI/ADR-RES ovarian; 59.9% in the assay on T-47D breast; 83.5% with BT-549 breast. Besides, the growth in the assay on MDA-MB-435 melanoma is 3.63% (active); in the assay with SW-620 colon, 73.6%; in the assay on HCT-116 colon, 61.8%; in the assay with HCC-2998 colon it was 74.8%; with KM12 colon it was 50.4%.

Regarding `CC(C)=CC1C(C(=O)OCc2cccc(Oc3ccccc3)c2)C1(C)C` (stereo unspecified), the growth in the assay with MOLT-4 leukemia was 83.3%; in the assay with OVCAR-8 ovarian it was 100%; in the assay on OVCAR-4 ovarian it was 97.3%; in the assay on SK-OV-3 ovarian, 102%; in the assay with IGROV1 ovarian it was 93.1%; with OVCAR-3 ovarian, 102%. The growth with HS 578T breast is 101%; in the assay with NCI/ADR-RES ovarian it was 95%; in the assay on T-47D breast it was 81.5%; in the assay with BT-549 breast, 100%; in the assay on MDA-MB-435 melanoma, 91.9%; with SW-620 colon, 94.8%. Moreover, the growth in the assay on HCT-116 colon was 84.8%; in the assay on HCC-2998 colon, 94.5%; in the assay with KM12 colon, 97.3%.

As to `COc1cccc2c1c(C(=O)C(=O)Nc1ccn[nH]1)cn2Cc1ccc(F)cc1`, the growth in the assay with MOLT-4 leukemia was 97.5%; with OVCAR-8 ovarian, 101%; in the assay on OVCAR-5 ovarian, 91.2%; with OVCAR-4 ovarian, 110%; in the assay on SK-OV-3 ovarian it was 95.9%; with IGROV1 ovarian, 84.7%. The growth with OVCAR-3 ovarian was 106%; in the assay on HS 578T breast it was 100%; in the assay with NCI/ADR-RES ovarian, 109%; with T-47D breast, 104%; in the assay on BT-549 breast, 114%; with SW-620 colon, 102%. Besides, the growth is 92.3% with MCF7 breast, 103% in the assay on HCT-116 colon, 39.6% in the assay on HCC-2998 colon and 105% in the assay on KM12 colon.
